Data as given in PubChem BioAssay (EPA / NIEHS).
Results filed as inconclusive are left out. The source made the active and inactive calls. Rule for the calls, unless noted: active = hit-call score of the fitted dose curve at least 0.9, where 1 is the maximum; inactive = score below 0.9.

Legend:
[1] = CCTE_Mundy_HCI_Cortical_NOG_NeuriteCount: CCTE's Neurite Outgrowth Assay in rat cortical cells for Neurite Count, Mundy Lab (AID 2284212);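 note: cells fixed about two days after chemical exposure began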
Summary of the method: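 Rat cortical primary cells; compound added 2 h post-plating, 1/10 dilution of working solution. Anti-betaIII-tubulin/AF488 ICC; ArrayScan neurite count vs DMSO.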

[2] = CCTE_Mundy_HCI_Cortical_Synap_Neur_Matur_NeuriteLength: CCTE's Synaptogenesis and Neurite Maturation Assay in rat cortical cells for Neurite Length, Mundy Lab (AID 2284214)
Summary of the method: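 Cultures of rat primary cortical cells received chemical at DIV 7 and were fixed at DIV 12, after glial arrest with AraC at DIV 5. Neurite length was measured by automated imaging of MAP2 immunofluorescence.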

[3] = CCTE_Mundy_HCI_Cortical_Synap_Neur_Matur_NeuriteSpotCountPerNeuron: CCTE's Synaptogenesis and Neurite Maturation Assay in rat cortical cells for Neurite Spot Count per Neuron Count, Mundy Lab (AID 2284215)
Summary of the method: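 Synapse density is scored as synaptophysin spots along neurites per neuron in fixed rat cortical neurons, measured at DIV 12 after chemical dosing at DIV 7. DMSO is the negative control and activity baseline.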

[4] = CCTE_Mundy_HCI_Cortical_Synap_Neur_Matur_SynapseCount: CCTE's Synaptogenesis and Neurite Maturation Assay in rat cortical cells for Synapse Count, Mundy Lab (AID 2284218)
Summary of the method: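 Cells were plated, allowed 2 hr to attach, treated with AraC at DIV 5, then exposed to chemicals from DIV 7 until DIV 12. After fixation and MAP2/synaptophysin immunolabelling, synapses per neuron were quantified by automated imaging against DMSO.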

[5] = CCTE_Mundy_HCI_hN2_NOG_NeuriteCount: CCTE's Neurite Outgrowth Assay in human hN2 cells for Neurite Count, Mundy Lab (AID 2284219; active = hit-call score of the fitted dose curve at least 0.9, where 1 is the maximum)
Description: CCTE_Mundy_HCI_hN2_NOG is a multiplexed, cell-based-readout assay that uses immature neurons derived from hNP1 neuroprogenitor cells with measurements taken at 50.33 hours after chemical dosing in a microplate: 96-well plate.CCTE_Mundy_HCI_hN2_NOG_NeuriteCount is one of four components of the CCTE_Mundy_HCI_hN2_NOG assay. It measures neurite outgrowth related to number of neurites using High Content Imaging of fluorescently labelled markers.[…] Using a type of morphology reporter, loss -of-signal activity can be used to understand developmental effects.
Exposure starts 2 hours post-plating by adding 10 ul of the working solution to 90 ul of media in the wells for a 1/10 dilution. Forty-eight hours after chemical treatment cells are fixed by direct addition of 100 ul of warm (37C) Dulbecco's phosphate buffered saline (DPBS) fixative solution containing 8% paraformaldehyde, 8% sucrose, and 0.1% of 3 mg/ml Hoechst 33342 into each well. Primary antibodies are prepared by dilution in Immunocytochemical Staining Buffer (ISB), 10X Dulbecco's PBS, 0.1% Saponin, 5% Bovine Serum Albumin, 0.5% NaN3 (Sodium Azide) and betaIII-tubulin (rabbit anti-betaIII-tubulin, 1:800) followed by Alexa Fluor-488 secondary (1:500) to label neuronal cell bodies and neurites. A Cellomics ArrayScan VTi HCS Reader is used for automated image acquisition and analysis of neurite outgrowth.

[6] = CCTE_Mundy_HCI_hN2_NOG_NeuriteLength: CCTE's Neurite Outgrowth Assay in human hN2 cells for Neurite Length, Mundy Lab (AID 2284220; active = hit-call score of the fitted dose curve at least 0.9, where 1 is the maximum)
Summary of the method: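 Using βIII-tubulin immunofluorescence and Hoechst nuclear counterstain, this component quantifies neurite length in hNP1-derived neurons.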

[7] = CCTE_Mundy_HCI_hN2_NOG_NeuronCount: CCTE's Neurite Outgrowth Assay in human hN2 cells for Neuron Count, Mundy Lab (AID 2284221; active = hit-call score of the fitted dose curve at least 0.9, where 1 is the maximum)
Summary of the method: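 Read-out is the number of betaIII-tubulin-positive neurons imaged by automated high-content analysis, with DMSO as negative control.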

[8] = CCTE_Mundy_HCI_Cortical_Synap_Neur_Matur_NeuriteCount: CCTE's Synaptogenesis and Neurite Maturation Assay in rat cortical cells for Neurite Count, Mundy Lab (AID 2284222)
Summary of the method: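 Primary rat cortical cells were plated, treated with AraC at DIV 5, then exposed to chemicals from DIV 7 through DIV 12. After fixation and immunostaining for MAP2 and synaptophysin, imaging quantified neurites, with DMSO as the negative control.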

[9] = CCTE_Mundy_HCI_Cortical_Synap_Neur_Matur_CellBodySpotCount: CCTE's Synaptogenesis and Neurite Maturation Assay in rat cortical cells for Cell Body Spot Count, Mundy Lab (AID 2284223)
Summary of the method: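 Synapse number at neuronal cell bodies was quantified as synaptophysin puncta per neuron in rat cortical cultures exposed from DIV 7 to DIV 12. Values were normalised to DMSO.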

[10] = TAMU_PeakParms_SingleDonor1434_Chronotropy: Texas A&M University (TAMU) 1.5-hr Human Induced Pluripotent Stem Cell (iPSC)-derived Cardiomyocytes Calcium (Ca+2) Flux Assay for Cardiotoxicity: Chronotropy (changes in peak frequency) (AID 2284217); conditions: actives raise or lower the signal
Summary of the method: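 iPSC-CMs, donor 1434; 4 conc (0.2–100 uM), 0.5% v/v DMSO, 90 min, 37C/5% CO2; Ca2+ flux fluorescence → peak.freq.avg; peak.freq.avg = 0 dropped; bidirectional fit vs DMSO; EC05 POD.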

Measured: AC50

Nc1cc(Cl)cc(C(=O)O)c1Cl
not listed: [10]
inactive: all other assays above

OCCOCCO
not listed: [10]
inactive: all other assays above

O=P(OCCCl)(OCCCl)OCCCl
inactive: [10]

COP(=S)(OC)SCN1C(=O)c2ccccc2C1=O
active: [5] 33.5 µM | [6] 31.1 µM | [7] 23.1 µM
not listed: [10]
inactive: all other assays above

Clc1ccc(C(c2ccc(Cl)cc2)C(Cl)(Cl)Cl)cc1
inactive: [10]

CC(C)COC(=O)c1ccccc1C(=O)OCC(C)C
active: [2] 80.2 µM | [3] 77.8 µM | [4] 79.6 µM | [8] 88.7 µM | [9] 83.8 µM
inactive: [1]

CCCCCCCCn1sccc1=O
inactive: [10]

C1=Cc2cccc3cccc1c23
active: [10] 50 µM

CNC(=O)Oc1cccc2c1OC(C)(C)C2
inactive: [1] | [2] | [3] | [4] | [8] | [9]

CCCCOC(=O)c1ccccc1C(=O)OCc1ccccc1
inactive: [1] | [2] | [3] | [4] | [8] | [9]

COC(=O)Nc1nc2ccccc2[nH]1
inactive: [1] | [3] | [4] | [8] | [9]
active: [2] 4.05 µM

ClC1=C(Cl)C2(Cl)C3C(Cl)C=CC3C1(Cl)C2(Cl)Cl (configuration not stated)
inactive: [10]
active: [1] 17.6 µM | [2] 13.4 µM | [3] 10.5 µM | [4] 10.6 µM | [5] 5 µM | [6] 4.18 µM | [7] 2.86 µM | [8] 14.9 µM | [9] 12.4 µM

[O-][Cl+]O
inactive: [1] | [2] | [3] | [4] | [8] | [9]

CC(C)(C)C(O)(CCc1ccc(Cl)cc1)Cn1cncn1 (configuration not stated)
active: [2] 10.2 µM
not listed: [5] | [7]
inactive: all other assays above

CN(C)[C@@H]1C(=O)C(C(N)=O)=C(O)[C@@]2(O)C(=O)C3=C(O)c4c(O)cccc4[C@@](C)(O)[C@H]3C[C@@H]12
inactive: [1] | [2] | [3] | [4] | [8] | [9]

ClC1=C(Cl)[C@]2(Cl)[C@H]3[C@H]([C@@H]4C=C[C@H]3C4)[C@@]1(Cl)C2(Cl)Cl
inactive: [10]

CCC[CH2][Sn]([Cl])([CH2]CCC)[CH2]CCC
active: [1] 0.112 µM | [2] 0.0468 µM | [3] 0.037 µM | [4] 0.0569 µM | [9] 0.102 µM
inactive: [8]
